{
  "source": "paper PMC7819943",
  "about": "“Rice protein-binding microarrays: a tool to detect cis-acting elements near promoter regions in rice”",
  "note": "Over roughly 35,000 sequences, “fluorescence intensity (a.u.)” has its median near 10,000; the highest 2% begin near 52,000. The entries come from a sample that favours the highest values as a whole.",
  "data": [
    {"target": "T1, OsWOX13 (Oryza sativa, UniProt Q5QMM3 1-267)", "T1 sequence": "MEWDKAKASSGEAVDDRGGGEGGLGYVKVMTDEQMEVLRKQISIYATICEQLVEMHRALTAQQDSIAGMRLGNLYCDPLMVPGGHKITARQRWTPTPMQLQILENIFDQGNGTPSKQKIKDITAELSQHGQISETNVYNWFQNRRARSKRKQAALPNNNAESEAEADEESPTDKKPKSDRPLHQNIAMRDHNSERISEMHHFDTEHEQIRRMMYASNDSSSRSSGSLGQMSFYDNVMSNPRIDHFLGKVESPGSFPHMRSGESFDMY", "test": "protein-binding microarray (RPBM); PBS, 2% BSA, 51.3 ng/ul salmon testes DNA, 50 uM zinc acetate, 200 nM TF, 25 C, 1 h; high values mean tight binding", "conditions": "protein: recombinant; tags: N-terminal polyhistidine and DsRed monomer fusion (pET32a); label: CyDye5-dUTP incorporated in the synthesized complementary strand; 3' TTTTT single-stranded linker to array surface; dsDNA, one strand shown", "summary_of_the_method": "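An Axon 4000B scanner gave the binding signal as per-feature fluorescence intensity in arbitrary units. This followed washing of a custom Agilent array that had been incubated for 1 h at 25 °C with 200 nM protein in PBS, 2% BSA, salmon testes DNA and 50 µM zinc acetate. The proteins were transcription factors fused at the N-terminus to polyhistidine and DsRed, expressed in E. coli BL21-CodonPlus and purified on Ni–NTA.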", "values": [
      {"sequence": "ATTCCAATTGATTTTAGTTAGTTTTCATACATAGTTAACACGGAGTCACCTAGTGCAG", "binding signal": "10900 fluorescence intensity (a.u.)"},
      {"sequence": "TTAATTAGGAGATATTGATTGATAAACGTACCTCTTGGTGCGGAGTCACCTAGTGCAG", "binding signal": "65300 fluorescence intensity (a.u.)"},
      {"sequence": "GTTACTGCATGATTTGCTAGATGTATTTTATGACAACAGACGGAGTCACCTAGTGCAG", "binding signal": "12900 fluorescence intensity (a.u.)"},
      {"sequence": "CGAGATTGATTAGGACTCGGAATCGATCGGAGTCGGAGTACGGAGTCACCTAGTGCAG", "binding signal": "54800 fluorescence intensity (a.u.)"},
      {"sequence": "TTTAGTATATAATAGATAGATAGATAGAAGATTTGTACTACGGAGTCACCTAGTGCAG", "binding signal": "4500 fluorescence intensity (a.u.)"},
      {"sequence": "AAATTTTAAATTTTAGTAAAATTTGTTCGGTCTTTCTCTCCGGAGTCACCTAGTGCAG", "binding signal": "5920 fluorescence intensity (a.u.)"},
      {"sequence": "TTAAAATTAACTTTAAAATTTAAATTTAGATTTTAATTTTCGGAGTCACCTAGTGCAG", "binding signal": "25700 fluorescence intensity (a.u.)"},
      {"sequence": "CAAAAGTGTTCAATCAAATATGAAAATGAGTATAATGCAACGGAGTCACCTAGTGCAG", "binding signal": "6990 fluorescence intensity (a.u.)"},
      {"sequence": "GCAAGTGTGATTGATCATTACTTGCTTGGTCTGATGGTTGCGGAGTCACCTAGTGCAG", "binding signal": "48300 fluorescence intensity (a.u.)"},
      {"sequence": "ATCGTAGTGTAATTACACTGTAACTTATATGTAATTACACCGGAGTCACCTAGTGCAG", "binding signal": "12100 fluorescence intensity (a.u.)"},
      {"sequence": "ATAATAAGTTAAAACCTAATCAATCATACGCTAATGACTTCGGAGTCACCTAGTGCAG", "binding signal": "6780 fluorescence intensity (a.u.)"},
      {"sequence": "TATAGTGCAGATTTTGAAATTGATGAGTGCACGTTTGGGCCGGAGTCACCTAGTGCAG", "binding signal": "6560 fluorescence intensity (a.u.)"},
      {"sequence": "TGGAATGATGGATAAAGTCCAAGTTTGACCTGAGTCAAAGCGGAGTCACCTAGTGCAG", "binding signal": "6270 fluorescence intensity (a.u.)"},
      {"sequence": "ACTCCCTATTAATTTCCATCACCTTTACCAAACAAGATATCGGAGTCACCTAGTGCAG", "binding signal": "6910 fluorescence intensity (a.u.)"},
      {"sequence": "TGGAGGGATTTGATTTGGAAAGGATTTGGATTCGGGATTGCGGAGTCACCTAGTGCAG", "binding signal": "3870 fluorescence intensity (a.u.)"},
      {"sequence": "AAAATTGATGTTCTCTTTGGTGCATTTCTTTCTTATTGTCCGGAGTCACCTAGTGCAG", "binding signal": "26800 fluorescence intensity (a.u.)"},
      {"sequence": "ATCTAGAATTAGATGTGACATATCGTAGTACTATGAACCTCGGAGTCACCTAGTGCAG", "binding signal": "4830 fluorescence intensity (a.u.)"},
      {"sequence": "GGGAGAGGTGATGAGTGATTGGAGTAGAGGGGAGATGAGGCGGAGTCACCTAGTGCAG", "binding signal": "12600 fluorescence intensity (a.u.)"},
      {"sequence": "TCTTTGTCAATCTTGTTTGGTTGCTCAAATCTTTTGGTGGCGGAGTCACCTAGTGCAG", "binding signal": "7260 fluorescence intensity (a.u.)"},
      {"sequence": "CAGATATAAATTGAGCGACTTCCAGAGTGATCAGCACTACCGGAGTCACCTAGTGCAG", "binding signal": "7440 fluorescence intensity (a.u.)"},
      {"sequence": "CACATAATTGAACTGCTAATTTTATTCTAGTCGGAAGCACCGGAGTCACCTAGTGCAG", "binding signal": "54600 fluorescence intensity (a.u.)"},
      {"sequence": "GATTTTGATAGGAATGTAAGTATAAAACAGAGGATTGTAACGGAGTCACCTAGTGCAG", "binding signal": "3360 fluorescence intensity (a.u.)"},
      {"sequence": "GTCTTGTTCATAATAGACTGGACTCTTTGATTCCTGTGTGCGGAGTCACCTAGTGCAG", "binding signal": "3330 fluorescence intensity (a.u.)"},
      {"sequence": "AAATCCCACTCCAATCACCACCACCTCTTCTCCAATTCCACGGAGTCACCTAGTGCAG", "binding signal": "3840 fluorescence intensity (a.u.)"},
      {"sequence": "GAAGTTATTAACAAATTAGATACATCTCTTGTTTAGATTACGGAGTCACCTAGTGCAG", "binding signal": "4700 fluorescence intensity (a.u.)"},
      {"sequence": "AGAATTGATTAGCTCTTGTTTCTATCATGTTAAACACATTCGGAGTCACCTAGTGCAG", "binding signal": "33000 fluorescence intensity (a.u.)"},
      {"sequence": "CATATGATTAATTAAAATTTTATCATTTAGAACTTGAAAACGGAGTCACCTAGTGCAG", "binding signal": "34800 fluorescence intensity (a.u.)"},
      {"sequence": "GGGTGATATAAATTAGGAGGTGATAATAATTATTTCTTGGCGGAGTCACCTAGTGCAG", "binding signal": "26700 fluorescence intensity (a.u.)"},
      {"sequence": "TATGATTCTTTTCTAAAAGATTGATACGACATATCAATATCGGAGTCACCTAGTGCAG", "binding signal": "5300 fluorescence intensity (a.u.)"},
      {"sequence": "TTAACTGATTGATGCTCAAGTGGATTGATCGATTTTGTTGCGGAGTCACCTAGTGCAG", "binding signal": "65500 fluorescence intensity (a.u.)"},
      {"sequence": "AGGGTTAAATTGTCAAAATTTGTGCGACACAAACACACTCCGGAGTCACCTAGTGCAG", "binding signal": "10900 fluorescence intensity (a.u.)"},
      {"sequence": "TTTAATTAATTTGTTAAATTTTCTGATCGGAATGAGCGGTCGGAGTCACCTAGTGCAG", "binding signal": "63700 fluorescence intensity (a.u.)"},
      {"sequence": "CCATTAAATGCACAATGACACAATTTGAGGATCAGTTTAGCGGAGTCACCTAGTGCAG", "binding signal": "3340 fluorescence intensity (a.u.)"},
      {"sequence": "GTTTCTAATTAACTAAATTAATTAATTAGCATGATTGGTCCGGAGTCACCTAGTGCAG", "binding signal": "64700 fluorescence intensity (a.u.)"},
      {"sequence": "GCTGACTGGATAAAATCTGATAAGCGTGAAGATGACCTTTCGGAGTCACCTAGTGCAG", "binding signal": "21400 fluorescence intensity (a.u.)"},
      {"sequence": "TGTCGTCAAAATTTGATGGAATTCACACGAATTTAGCAACCGGAGTCACCTAGTGCAG", "binding signal": "5150 fluorescence intensity (a.u.)"},
      {"sequence": "GTCATAAATTGATCCATACATATCATAGTAAAGCGTGGGTCGGAGTCACCTAGTGCAG", "binding signal": "33400 fluorescence intensity (a.u.)"},
      {"sequence": "CTAATTTTATGGTTAATGGACACGATTTAATCTAGACTCTCGGAGTCACCTAGTGCAG", "binding signal": "13800 fluorescence intensity (a.u.)"},
      {"sequence": "GTGCATTATCGATCATAATTAGCAGGTGAGAGATATTTAACGGAGTCACCTAGTGCAG", "binding signal": "4060 fluorescence intensity (a.u.)"},
      {"sequence": "TTTTATTAACTGTAAACGTCACATGTTCTGTCATACGCGTCGGAGTCACCTAGTGCAG", "binding signal": "5270 fluorescence intensity (a.u.)"},
      {"sequence": "CTGATTTGACTGAATGAATGAATTAATTAATGAGATGTATCGGAGTCACCTAGTGCAG", "binding signal": "61600 fluorescence intensity (a.u.)"},
      {"sequence": "ACCATTAATAGATTGAGAGCGAATGAATTGGTGCCACGTGCGGAGTCACCTAGTGCAG", "binding signal": "55000 fluorescence intensity (a.u.)"},
      {"sequence": "TTAGATTATTGAGTCAGATTACTATAAGCTAGATTATTATCGGAGTCACCTAGTGCAG", "binding signal": "12500 fluorescence intensity (a.u.)"},
      {"sequence": "AATAAATCTATAATTTTATGATATTATGACTTAAATCTATCGGAGTCACCTAGTGCAG", "binding signal": "4790 fluorescence intensity (a.u.)"},
      {"sequence": "AATAATTTTCTTTTGTCACACTGTTTCTTCTCTAATCTATCGGAGTCACCTAGTGCAG", "binding signal": "5890 fluorescence intensity (a.u.)"},
      {"sequence": "TGTTTGATTATGTTCAATCATTGCAAATCATGTCATCTGTCGGAGTCACCTAGTGCAG", "binding signal": "45900 fluorescence intensity (a.u.)"}
    ]}
  ]
}
